The text below walks through data of PubChem BioAssay (NCI).

Test systems include DU-145 prostate; K-562 leukemia; MALME-3M melanoma; MDA-MB-231 breast; RXF 393 renal; SF-268 CNS; SF-295 CNS; SF-539 CNS; UACC-257 melanoma; M14 melanoma.
Holding throughout (assay): NCI-60 one-dose screen, 48 h (100 = growth as untreated, 0 = no growth, -100 = all killed)
Conditions in all cases: 10 µM unless noted

Each structure is given as a SMILES string. This is part of a sample that, as a whole, favours compounds with a hit. Of some 83,000 tested, about 20% had one in any assay.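 Step 1: grow cells in 96-well plates. Step 2: add test compound at a single concentration. Step 3: incubate 48 h. Step 4: record percent growth.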 Values without a mark were called inactive. The source made the active and inactive calls. The calls were made as follows: active = growth percent below 10; inactive = the rest.

On to `OC(COc1cccc2ccccc12)CN1CCN(c2ccccc2Cl)CC1` (stereo not given), for which the growth in the experiment on DU-145 prostate was 109%; in the experiment with K-562 leukemia, 99.3%; in the experiment with MALME-3M melanoma, 108%; in the experiment on MDA-MB-231 breast, 83.7%; with RXF 393 renal, 158%; with SF-268 CNS, 98.6%. Besides, the growth was 86.4% with SF-295 CNS, 93.2% in the experiment with SF-539 CNS, -1.88% (active) in the experiment with UACC-257 melanoma and 84.7% in the experiment on M14 melanoma.
Turning to `C=CC(COC(c1ccccc1)(c1ccccc1)c1ccccc1)N(CC)CC` (stereo not given), the growth in the experiment with DU-145 prostate is 69.9%; in the experiment on K-562 leukemia, 14.4%; with MALME-3M melanoma, 61.9%; in the experiment on MDA-MB-231 breast it was 37%; in the experiment with RXF 393 renal it was -5.47% (active); in the experiment on SF-268 CNS, 81.9%. In addition, the growth is 64.1% in the experiment with SF-295 CNS, 62.6% with SF-539 CNS, 6.09% (active) in the experiment with UACC-257 melanoma and 9.54% (active) with M14 melanoma.
On to `CCOC(=O)c1sc2nc(-c3cccc(OC)c3)nc(N3CCOCC3)c2c1C`, for which the growth was 101% in the experiment with DU-145 prostate; 97.2% in the experiment on K-562 leukemia; 117% with MALME-3M melanoma; 95% with MDA-MB-231 breast; 95.6% in the experiment with RXF 393 renal; 88.4% in the experiment on SF-268 CNS. The growth in the experiment with SF-295 CNS was 99.5%; in the experiment with SF-539 CNS, 98.8%; in the experiment with UACC-257 melanoma it was 115%; in the experiment with M14 melanoma, 120%.
In the case of `OCC(O)c1nc2ccc3[nH]ncc3c2c2c1CCCC2` (stereo not given), the growth in the experiment on DU-145 prostate is 11.7%; with K-562 leukemia, 37.2%; in the experiment on MALME-3M melanoma, 19%; with MDA-MB-231 breast, 1.65% (active); in the experiment on RXF 393 renal, -58.4% (active); in the experiment with SF-268 CNS, -3.77% (active). Further, the growth in the experiment on SF-295 CNS was 9.19% (active); in the experiment with SF-539 CNS, -39.1% (active); in the experiment with UACC-257 melanoma it was 10.2%; in the experiment with M14 melanoma, 5.99% (active).
Turning to `CC1=C[C@H]2c3c(c(O)c(O)c4oc5ccccc5c(=O)c34)[C@H](c3cc(O)c(O)c4oc5ccccc5c(=O)c34)[C@H]2C(C)(C)C1`, the growth is 14.9% in the experiment with DU-145 prostate; 3.25% (active) with K-562 leukemia; -1.47% (active) in the experiment on MALME-3M melanoma; 12.1% with MDA-MB-231 breast; 7.55% (active) in the experiment with RXF 393 renal; 5.33% (active) in the experiment on SF-268 CNS. For the same molecule, the growth is -33.4% (active) in the experiment with SF-295 CNS, -5.05% (active) in the experiment on SF-539 CNS, 7.1% (active) in the experiment with UACC-257 melanoma and -70.4% (active) with M14 melanoma.
As for `Nc1nc2ccc3[nH]ncc3c2c2c1CCCC2`, the growth with DU-145 prostate was 6.94% (active); in the experiment on K-562 leukemia it was 9.77% (active); in the experiment on MALME-3M melanoma it was 23%; with MDA-MB-231 breast, 4% (active); with RXF 393 renal, -51.1% (active); in the experiment with SF-268 CNS it was -9.66% (active). Moreover, the growth in the experiment on SF-295 CNS was 17.1%; with SF-539 CNS, -32.9% (active); with UACC-257 melanoma, 15.6%; in the experiment with M14 melanoma it was 1.67% (active).
For `O=[N+]([O-])c1cnc(N2CCN(CC3CC3)CC2)nc1N1CCN(CC2CC2)CC1`, the growth was 101% in the experiment on DU-145 prostate; 102% in the experiment with K-562 leukemia; 97.7% in the experiment with MALME-3M melanoma; 99.9% in the experiment on MDA-MB-231 breast; 73.1% with RXF 393 renal; 87.7% in the experiment on SF-268 CNS. In addition, the growth in the experiment on SF-295 CNS is 99.5%; in the experiment on SF-539 CNS, 90.8%; with UACC-257 melanoma it was 108%; in the experiment with M14 melanoma, 98.2%.
As to `COc1cc(/C=C/c2cc(/C=C/c3ccc(O)c(OC)c3)n(-c3c(C)cccc3C)c(=O)n2)ccc1O`, the growth in the experiment with DU-145 prostate was 12.7%; in the experiment on K-562 leukemia, 5.52% (active); in the experiment on MALME-3M melanoma it was -14% (active); in the experiment with MDA-MB-231 breast, 23.1%; with RXF 393 renal, -32.1% (active); in the experiment with SF-268 CNS it was 8.69% (active). Moreover, the growth with SF-295 CNS is 8.43% (active); with SF-539 CNS, -23.5% (active); with UACC-257 melanoma, -6.5% (active); in the experiment on M14 melanoma, 8.07% (active).
As to `COc1ccc(C(=O)COc2cccc(/C=C3\CSc4ccccc4C3=O)c2)cc1`, the growth is 102% with DU-145 prostate; -73.4% (active) in the experiment on K-562 leukemia; -67.2% (active) in the experiment with MALME-3M melanoma; 76.6% with MDA-MB-231 breast; -39.6% (active) in the experiment on RXF 393 renal; 51.7% with SF-268 CNS. Further, the growth was 38% in the experiment on SF-295 CNS, 62.5% in the experiment with SF-539 CNS, -35.8% (active) with UACC-257 melanoma and -26.3% (active) with M14 melanoma.
Regarding `N#CCCN=Nc1c(O)[nH]c2ccc(F)cc12`, the growth is 106% in the experiment on DU-145 prostate; 119% in the experiment on K-562 leukemia; 99.2% in the experiment with MALME-3M melanoma; 102% in the experiment on MDA-MB-231 breast; 103% in the experiment on RXF 393 renal; 96.5% in the experiment on SF-268 CNS. Also, the growth is 101% in the experiment on SF-295 CNS, 105% in the experiment on SF-539 CNS, 118% in the experiment on UACC-257 melanoma and 98% in the experiment on M14 melanoma.
On to `COc1cccc(-c2nc3sccn3c2-c2ccnc(NCCNS(=O)(=O)c3ccccc3)c2)c1`, for which the growth in the experiment with DU-145 prostate is 20.5%; with K-562 leukemia, 11.1%; in the experiment with MALME-3M melanoma, 43.1%; in the experiment on MDA-MB-231 breast it was 58.9%; in the experiment on RXF 393 renal it was 47.5%; in the experiment on SF-268 CNS, 31.9%. Also, the growth with SF-295 CNS is 10.8%; with SF-539 CNS it was 66.9%; in the experiment on UACC-257 melanoma, 42.5%; with M14 melanoma, 22.5%.
Consider `COc1ccc(-c2nc3ccc(-c4nc5ccc(N6CCN(C)CC6)cc5[nH]4)cc3[nH]2)cc1OC`, for which the growth in the experiment with DU-145 prostate was 77.6%; with K-562 leukemia, 40.5%; with MALME-3M melanoma it was 0.551% (active); in the experiment with MDA-MB-231 breast, 82.9%; in the experiment on RXF 393 renal it was 96.6%; with SF-268 CNS it was 50.6%. Also, the growth with SF-295 CNS is 66.6%; in the experiment on SF-539 CNS, 70.5%; in the experiment on UACC-257 melanoma it was 25.2%; in the experiment with M14 melanoma, 18.3%.
For the molecule `Cc1cc(N2CCOCC2)nc(NCc2cc(Nc3ccnc4cc(Cl)ccc34)ccc2F)n1`, the growth in the experiment with DU-145 prostate was -57.6% (active); with K-562 leukemia, -4.96% (active); in the experiment with MALME-3M melanoma, -73.7% (active); in the experiment on MDA-MB-231 breast it was -78.3% (active); in the experiment with RXF 393 renal, -92.4% (active); with SF-268 CNS, -52.5% (active). Besides, the growth with SF-295 CNS was -84.4% (active); in the experiment with SF-539 CNS it was -80.4% (active); in the experiment on UACC-257 melanoma, -68.3% (active); with M14 melanoma it was -83.7% (active).
